# Results reported in ChEMBL document CHEMBL3988442, “University of Dundee, Small-Polar-MMV Screening Library” (2021).
# The campaign covered roughly 69,000 compounds. About 420 (0.61%) showed an effect of 50% or more. Many of the other results were omitted from the sample, so strong results are more common in it than they were.
# Target: T1, Histidine--tRNA ligase (Leishmania infantum) (UniProt A4I591)
# T1 sequence (whole entry): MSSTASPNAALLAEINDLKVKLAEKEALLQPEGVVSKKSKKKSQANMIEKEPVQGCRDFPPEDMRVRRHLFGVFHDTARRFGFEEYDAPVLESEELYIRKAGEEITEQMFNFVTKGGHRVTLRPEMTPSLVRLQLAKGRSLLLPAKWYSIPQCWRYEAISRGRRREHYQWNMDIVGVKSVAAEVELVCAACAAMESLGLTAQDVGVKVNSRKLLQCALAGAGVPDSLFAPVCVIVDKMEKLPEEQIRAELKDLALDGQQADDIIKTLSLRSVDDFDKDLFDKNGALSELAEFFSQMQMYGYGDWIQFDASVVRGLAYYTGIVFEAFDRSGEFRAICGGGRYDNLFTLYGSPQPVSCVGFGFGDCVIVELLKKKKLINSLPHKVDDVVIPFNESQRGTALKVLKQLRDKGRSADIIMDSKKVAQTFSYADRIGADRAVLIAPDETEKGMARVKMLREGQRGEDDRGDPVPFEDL
# Assay: Leishmania infantum Histidine tRNA synthetase (LdHisRS)
# Type: functional
# Parameters: scale not given: in the data most compounds retested in dose-response had high values
# Conditions: 30 µM
row,SMILES,Percent Effect [%]
1,O=C(CS(=O)(=O)Cc1csc(-c2ccc(F)cc2)n1)NCC1CC1,48.2
2,CCN1C(=O)C(C#N)=C(C)/C(=C/C2=Cc3ccccc3OC2)C1=O,86.8
3,c1ccc(-c2nnc(CN3C[C@@H]4CC[C@H](C3)N(CC3CCC3)C4)o2)cc1,21.3
4,CNC1CCN(C2CCN(c3ccc(-c4ccco4)cc3)CC2)CC1,42.1
5,Cc1nc(-c2ccco2)ccc1C(=O)N1CCn2c(C)nnc2C1,25.4
6,Cc1ncsc1CN1C[C@@H]2CN(S(C)(=O)=O)CCO[C@@H]2C1,20
7,COc1ccccc1C1(CNCc2ccc(C#N)cc2)CCOCC1,60.4
8,c1ccc(Cn2ccnc2CNCC2CCCN2c2cccnn2)cc1 (centres undefined),5.36
9,CS(=O)(=O)N1C[C@H]2CCC[C@@]2(COc2ccccn2)C1,10.3
10,CCc1nc(CN2CCOC(CNc3cccnn3)C2)cs1 (centres undefined),24.6
11,COCCN1CC[C@H]2CN(Cc3ccc(C)s3)C[C@@H]2C1=O,7.69
12,Cc1nnc(NCc2ccccc2F)c(C#N)c1C,49.5
13,O=C([C@H]1COC[C@H]2CN(c3ncc(F)cn3)C[C@H]21)N1CCOCC1,1.71
14,O=C1N(c2ccccc2)C[C@H]2CN(C3CCC3)CCN12,22.2
15,CCC(C#N)NC(=O)c1sccc1OC (centres undefined),10.6
16,O=C(NCCc1ccncc1)[C@@H]1CC[C@@H]2[C@@H](CCN2Cc2ccco2)O1,20
17,O=C1CC(c2ccccc2)c2sc(C(=O)O)c(-c3ccccc3)c2N1 (centres undefined),13
18,CC1CCCN(Cc2coc(-c3cccc(F)c3)n2)C1 (centres undefined),13.7
19,CN(C)C(=O)[C@@H]1CCO[C@@H]2CCN(c3ncccn3)C[C@@H]21,0
20,CSCCCN1C(=O)CC[C@H]2CN(Cc3ncc[nH]3)CC[C@H]21,1.33
21,Cc1nn(C)c(C)c1C1CCCN1Cc1nc(C)c2ccccc2n1 (centres undefined),46
22,Nc1cccnc1N1CCCCCC1,58.3

row,SMILES,Percent Effect [%]
1,O=C1NCCN1C1CCCN(Cc2coc(-c3ccc(F)cc3)n2)C1 (centres undefined),24.6
2,O=C(c1ccco1)N1CCO[C@@H]2CN(c3ccccn3)CC[C@@H]2C1,17.5
3,Cc1nc(CO[C@H]2CN(Cc3cccs3)[C@@H]3COC[C@H]23)cs1,8.06
4,CNc1[nH]nc(N)c1C(=O)Nc1ccccc1,-15
5,Cc1ccc2[nH]c(CO[C@H]3CN(c4ccc(C#N)cn4)C[C@H]3F)nc2c1,69.4
6,COCCN1C[C@@H]2CN(c3cnccn3)C[C@@H]2C1=O,16
7,COCCN1C[C@@H]2CN(Cc3ccc(C)s3)CCC[C@]2(C(=O)O)C1,-8.18
8,O=C1[C@H]2CN(C3CCOCC3)C[C@H]2CN1Cc1cccc(F)c1,19.7
9,COc1ccccc1S(=O)(=O)Nc1cnc(O)cc1C,20.5
10,COc1ccccc1N1CCN(c2nc(N)nc3[nH]cnc23)CC1,21.7
11,CN(C)CCNC(=O)C1Cc2nc(-c3ccccc3)sc2N1CC1CC1 (centres undefined),20.8
12,CCN1C[C@H]2[C@@H](C1)N(S(=O)(=O)c1ccccc1)CC[C@H]2OC,24
13,O=C(Cc1ccsc1)N1C[C@@H]2COC[C@]2(COc2cccnc2)C1,15.4
14,O=C(NCC1(O)CCC1)c1c(O)cc(F)cc1F,-2.17
15,CN1CCN(C[C@@H]2OC[C@H]3CN(CCc4ccccc4)CC[C@H]32)CC1,22.6
16,CCS(=O)(=O)NC[C@]12COC[C@H]1CN(CCc1ccccc1)C2,2.63
17,NC1CCN(C2CCN(c3ccc(-c4ccco4)cc3)CC2)CC1,54.8
18,COc1ccc(F)c(F)c1CN1CC(=O)N(c2ccccc2C)CC1C (centres undefined),53
19,Cn1ccc2c(-c3cc(N)nc(N4CCOCC4)n3)ccnc21,19.1
20,Cn1cccc1C(=O)N[C@@H]1CN(Cc2ccsc2)[C@@H]2COC[C@@H]21,20
21,O=C(c1cncc(N2CCC3(CCCNC3)C2)n1)N1CCCC1 (centres undefined),56.7
22,O=C(c1cscn1)N1C[C@H]2CCCC(OCc3cccnc3)[C@H]2C1 (some centres undefined),17

row,SMILES,Percent Effect [%]
1,Cn1cccc(NC(=O)N2CCC(COCc3ccccc3)C2)c1=O (centres undefined),108
2,Cc1cc(CNc2ccc3nc(C4CC4)sc3c2)no1,27.6
3,Cc1cc(C(=O)NCC(F)(F)F)c2c(C3CCCN3)noc2n1 (centres undefined),71.7
4,CC(C)c1ccccc1NC(=O)N1C[C@@H]2CC[C@H](C1)N(C)C2=O,11.8
5,CCc1oc(C(=O)N2CC[C@H]3CC[C@@H](C2)N3)cc1CN(CC)CC,12.6
6,Cc1nn(-c2ccccc2)c2c1C(c1ccc(C(=O)O)cc1)CC(=O)N2 (centres undefined),18.4
7,COCC(=O)N1CC[C@]2(O)CCN(Cc3cccnc3OC)C[C@@H]2C1,17.1
8,CN(C)C(=O)N1C[C@@H]2CC[C@H](C1)N(Cc1nnc(-c3ccco3)o1)C2,-9.89
9,COCCNC(=O)[C@H]1CN(Cc2scnc2C)C[C@H]2OCC[C@@H]12,13.3
10,Cn1ccnc1CN1CCN(c2ncnc3ccsc23)CC1,11
11,Cc1occc1CN(C)C(=O)Nc1ccc(=O)n(C)c1,102
12,COc1cc(N2C[C@H]3CCC[C@@H](CN4CCOCC4)[C@H]3C2)ncn1,17.4
13,CCN1C[C@@H]2CN(C(=O)c3ccsc3)C[C@@H]2C1=O,-28.6
14,Cc1ncsc1CN1C[C@@H]2CCCO[C@@H]2[C@H](N(C)C(C)C)C1,14
15,Brc1ccc(C2(CNCc3cc[nH]c3)CCOCC2)cc1,52.1
16,COCCNc1cc(-c2ccccc2CCN)c2cc[nH]c2n1,4.84
17,O=C(Nc1cnn(Cc2ccc(F)cc2Cl)c1)C1CC1,15.9
18,O=C(Cc1cccc(F)c1)N1C[C@H]2CN(Cc3ccccn3)C[C@H]2C1,15.4
19,O=C(c1ccco1)N1C[C@@H]2[C@@H](C1)OCC(=O)N2Cc1cccnc1,20.4
20,Cc1cc(C)n(CCCn2cncc2-c2ccc3c(c2)CC(C)N3C)n1 (centres undefined),64.4
21,Cc1nccc(-c2cccc(NCC(=O)N3CCNC(=O)C3)c2)n1,14.9
22,CN(Cc1ccco1)[C@@H]1CN(C(=O)c2cnccn2)C[C@@H]2CCCO[C@@H]21,11.3

row,SMILES,Percent Effect [%]
1,c1csc(C2(NCc3csc(C4CC4)n3)CCCC2)n1,51.6
2,CC(C)C(=O)N1CCN(C(=O)c2cc(Cl)no2)[C@H]2CS(=O)(=O)C[C@H]21,1.61
3,COc1ccc(-n2cc(CCO)cn2)cc1C(N)=O,34.2
4,COc1cccn(CC(=O)N2CCC3(CCNCC3)C2)c1=O,116
5,c1cc(-c2ccc3c(c2)CCC32CCN(c3nncs3)CC2)ccn1,66.1
6,Cc1ccccc1NC(=O)N1CCN(C(=O)C2CC2)[C@@H]2CS(=O)(=O)C[C@@H]21,4.92
7,CN(C)S(=O)(=O)N1CC[C@]2(O)CCN(CCc3cccc(F)c3)C[C@@H]2C1,43.4
8,COCCN1CCC2(CC1)CN(CCn1cccn1)C(=O)CO2,16.2
9,Cc1ccoc1C(=O)N1C[C@H](OCC2CC2)[C@H]2OCCC[C@H]21,2.65
10,CN1CCN(Cc2nnc(C3CCN(CC4CC4)CC3)n2C)CC1,21.1
11,COC[C@@H]1CC[C@H]2[C@H](CCN2S(=O)(=O)c2cccc(F)c2)O1,2.65
12,CN1C(=O)[C@H]2CC[C@@H]1CN(C(=O)c1nnc3n1CCCCC3)C2,17.8
13,CCC1CN(CC(=O)NCCN2CCCCC2)c2ccccc2S1 (centres undefined),27.2
14,CN1C[C@@H](F)[C@@H](OCc2nc3ccc(C#N)cc3[nH]2)C1,25
15,O=C(c1cncc(N2CCC3(CCNCC3)CC2)n1)N1CCCC1,18.4
16,N#Cc1c(SCCN2CCCCCC2)sc2c(O)cc(O)nc12,24.7
17,Fc1cnc(N2CC[C@@H]3OC(COCc4cccnc4)CC[C@@H]32)nc1 (some centres undefined),5.26
18,Cc1ccc(C)c(CC(=O)Nc2cccc(C(=O)N(C)C)n2)c1,17.1
19,O=C1CO[C@H]2CN(S(=O)(=O)c3ccccc3)C[C@H]2N1Cc1ccccc1,25
20,CCC(C)NC(=O)c1coc(COc2cccc(F)c2)n1 (centres undefined),19.7
21,Cc1ccc(CN2C[C@@H]3C[C@H](C(=O)NCC4CC4)N(C)[C@@H]3C2)o1,10.1
22,Cc1ccc(N2CC3(CCN(c4nccs4)C3)C2)nn1,9.52

row,SMILES,Percent Effect [%]
1,O=C(NCC1CC1)[C@H]1C[C@@H]2CN(S(=O)(=O)Cc3ccccc3)C[C@H]1O2,-0.73
2,CN1CC(NC(=O)CCOc2cccc(Cl)c2)CC1=O (centres undefined),4.22
3,NCCc1cccc(CN2CCN(c3ccccc3)C(=O)C2)c1,55.7
4,O=C(NCc1ccco1)[C@@H]1CC[C@@H]2[C@@H](CCN2Cc2ccc(F)cc2)O1,69.9
5,Cc1ncnc(N2CCCN(c3nc4ccccc4s3)CC2)c1C,25.7
6,Cc1nc([C@H]2C[C@H]3CN(C(=O)c4ccoc4C)CC[C@@H]3O2)no1,15.1
7,O=C(NC[C@@]1(COc2cnccn2)C[C@@H](O)[C@@H](O)C1)C1CC1,5.41
8,O=C(C1=CCCC1)N1C[C@H]2CCC[C@@]2(COCc2ccncc2)C1,25.7
9,CCCC(O)CNc1cncc(Br)c1 (centres undefined),95.9
10,Cc1cc(CN2CCN(CC3CC3)[C@@H]3CS(=O)(=O)C[C@@H]32)cc(C)c1O,8.33
11,COc1cccc(CN2CC3(CCNCC3)CCC2=O)c1OC,8.57
12,COc1cc(N2C[C@@H]3COC[C@]3(COCc3ccccn3)C2)ncn1,13.8
13,COc1ccsc1C(=O)Nc1cc(CN2CCOCC2)ccc1C,-11.1
14,Cc1cc(C(=O)Nc2cccn(Cc3ccc(F)cc3)c2=O)on1,84.1
15,O=C(CO)N1CCC(F)(F)C2(CCN(c3ccccc3)C2)C1 (centres undefined),23.1
16,CCN1c2ccc(-c3cncn3CC(=O)NC(C)(C)C)cc2CC1C (centres undefined),42.1
17,Cc1cc(=O)n(C)cc1NC(=O)Cc1cccc(F)c1,68.5
18,O=C(Nc1cccc2ccccc12)N1CCC(N2CCSCC2)CC1,18.3
19,O=C([C@@H]1COC[C@H]2CN(c3ccncn3)C[C@H]21)N1CCCC1,19.3
20,COC(=O)c1ccc(CNC(=O)Nc2ccc(=O)n(C)c2)cc1,120
21,NCCc1cccc(CN2CCN(c3cccc(Cl)c3)C(=O)C2)c1,14.8
